The text below walks through data of PubChem BioAssay (Tox21).

A short description of assay [1]: qHTS assay for small molecule agonists of the p53 signaling pathway (AID 651631; calls by dose curve; further: nearly all actives have a fitted effect of over 15% in size). The procedure, abridged: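 Agonist mode screen using a stably integrated beta-lactamase gene under p53 response elements in HCT-116 cells. Compound exposure lasts 16 h at 37 °C; fluorescence intensity is measured following 2 h FRET substrate loading.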
(In general: qHTS replaces the single test concentration by a dilution series.)

Assay [2] in a line: qHTS assay for small molecules that induce genotoxicity in human embryonic kidney cells expressing luciferase-tagged ATAD5 (AID 651632). Further: nearly all actives have a fitted effect of over 15% in size. Further: potency means the concentration at half of the fitted maximal effect. The procedure, abridged:
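A rise in luciferase signal from ATAD5-tagged HEK293T cells marks genetic stress. Cells were exposed to compounds for 16 hr at 37C, 5% CO2, then luciferase was quantified after a 30 min room-temperature incubation with Amplite.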

Assay [3] can be described thus: qHTS assay for small molecule agonists of the p53 signaling pathway - cell viability (AID 651633; calls by dose curve;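 further: p53RE-bla HCT reporter cells with a stable beta-lactamase p53 reporter; series mostly up to about 83 µM; nearly all actives have a fitted effect of over 30% in size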). The procedure, abridged:
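p53RE-bla cells were treated with compound for 16 hours at 37 C. Cytotoxicity was then measured as CellTiter-Glo luminescence after 30 min at room temperature.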

A short description of assay [4]: qHTS assay for small molecules that induce genotoxicity in human embryonic kidney cells expressing luciferase-tagged ATAD5 - cell viability (AID 651634; calls by dose curve; further: nearly all actives have a fitted effect of over 25% in size). In a few lines: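 Cytotoxicity counter-readout: after 15.5 hr compound treatment at 37C, live-cell protease activity in ATAD5-luciferase HEK293T cells measured by CellTiter-Fluor fluorescence, 30 min development at 37C.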

Assay [5] can be described thus: qHTS assay to test for compound auto fluorescence at 535 nm (green) in HepG2 cells (AID 720675).
The nature of assay [6]: qHTS assay to test for compound auto fluorescence at 590 nm (red) in HEK293 cells (AID 720679). The procedure, abridged: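 HEK293 cells (2,000/well, medium with 10% dialyzed FBS) attached for 4-5 hr at 37C, received 23 nL compound and were incubated overnight at 37C, 5% CO2. Red fluorescence was then read at 540/590nm Ex/Em, referenced to Rose Bengal sodium.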
A short description of assay [7]: qHTS assay to test for compound auto fluorescence at 535 nm (green) in HEK293 cells (AID 720680).
Assay [8] can be described thus: qHTS assay to test for compound auto fluorescence at 460 nm (blue) in HEK293 cell free culture (AID 720681). In a few lines:
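Compounds were added to cell-free DMEM with 10% FBS and fluorescence read directly. The blue channel used 405 nm excitation and 460 nm emission, with triamterene as the reference fluorophore.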

A short description of assay [9]: qHTS assay to test for compound auto fluorescence at 535 nm (green) in HEK293 cell free culture (AID 720682). The procedure, abridged: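 No cells present: wells hold DMEM supplemented with 10% FBS, into which compound or vehicle is pinned. Green emission is then recorded (485 nm excitation, 535 nm emission) and scaled to fluorescein.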
A short description of assay [10]: qHTS assay to test for compound auto fluorescence at 590 nm (red) in HEK293 cell free culture (AID 720683). In a few lines: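 Cell-free wells of DMEM with 10% FBS received compound, and intrinsic fluorescence was read at excitation/emission 540/590 nm. Values expressed as equivalence to Rose Bengal sodium.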
A short description of assay [11]: qHTS assay to test for compound auto fluorescence at 460 nm (blue) in HepG2 cell free culture (AID 720685). In a few lines:
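Cell-free plates of MEM plus 10% FBS received 23 nL compound or DMSO vehicle; blue-channel (405/460 nm) intensity scored against triamterene as reference fluorophore.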

Assay [12] can be described thus: qHTS assay to test for compound auto fluorescence at 535 nm (green) in HepG2 cell free culture (AID 720686).
Assay [13] is described as follows: qHTS assay to test for compound auto fluorescence at 460 nm (blue) in HepG2 cells (AID 720687). The procedure, abridged:
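HepG2 cells in MEM with 10% FBS, attached overnight at 37 C, were exposed to compound or DMSO for 1 hr at 37 C, 5% CO2. Blue fluorescence was read at 405/460 nm, with triamterene as reference fluorophore.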

A short description of assay [14]: qHTS assay for small molecule disruptors of the mitochondrial membrane potential - cell viability (AID 720634; calls by dose curve;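 further: human HepG2 liver cancer cells; series mostly up to about 83 µM; nearly all actives have a fitted effect of over 20% in size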). The procedure, abridged: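 Cytotoxicity was quantified from ATP content by CellTiter-Glo luminescence in the same wells as the MMP dye read-out. HepG2 (2,000 cells/well) were plated overnight and exposed to compounds for 1 hr at 37 C.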
Assay [15] can be described thus: qHTS assay to test for compound auto fluorescence at 590 nm (red) in HepG2 cells (AID 720674). In a few lines:
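Fluorescence at 590 nm emission following 540 nm excitation was recorded from HepG2 wells one hour after compound transfer, with DMSO-only wells as vehicle and Rose Bengal sodium equivalency as the scale.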

The nature of assay [16]: qHTS assay to test for compound auto fluorescence at 460 nm (blue) in HEK293 cells (AID 720678). The procedure, abridged:
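HEK293 cells (2,000 per well, medium with 10% dialyzed FBS) attached for 4-5 hr at 37C, then received compound and stood overnight at 37C, 5% CO2. Blue fluorescence was read at Ex/Em 405/460 nm and expressed relative to triamterene.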

A short description of assay [17]: qHTS assay to test for compound auto fluorescence at 590 nm (red) in HepG2 cell free culture (AID 720684). The procedure, abridged:
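Auto fluorescence equivalency versus Rose Bengal sodium, red channel Ex/Em 540/590 nm; compounds in cell-free MEM/10% FBS; DMSO vehicle control.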

Assay [18] addresses Glucocorticoid receptor (Homo sapiens) (UniProt P04150). Briefly: qHTS assay to identify small molecule agonists of the glucocorticoid receptor (GR) signaling pathway (AID 720691; active means well fitted activation curve with a large enough effect in the signal ratio in the repeat runs, not every such curve was filed as active; the % refers to the signal ratio; further: potency means the concentration at half of the fitted maximal effect). In a few lines:
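Agonist-mode qHTS in HeLa cells stably expressing a glucocorticoid-response-element beta-lactamase reporter. Fluorescence intensity read with FRET substrate (2 h, room temperature) after 18 h compound treatment at 37 C.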

The target is the same in assay [19]. Nature of the assay: qHTS assay to identify small molecule antagonists of the glucocorticoid receptor (GR) signaling pathway (AID 720692; active means well fitted inhibition curve with a large enough effect in the signal ratio in the repeat runs, not every such curve was filed as active; the % refers to the signal ratio). The procedure, abridged:
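Inhibition of dexamethasone-driven (5 nM final) beta-lactamase expression was measured in GRE-reporter HeLa cells over 18 h at 37C. Fluorescence was read after 2 h with the B/G FRET substrate at room temperature.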

Assay [20] in a line: qHTS assay for small molecule disruptors of the mitochondrial membrane potential (AID 720635). The procedure, abridged: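 HepG2 cells exposed to compound 1 hr at 37C, then Mito-MPS dye 30 min. Ratio read of aggregate (540/590 nm) versus monomer (490/535 nm) fluorescence.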

Values without a mark were called inactive. Results filed as inconclusive are left out. Activity calls are given as the source filed them. Unless noted, the call rests on the fitted dose curve; in most records, active means well fitted curve in the direction sought with a large enough effect in the repeat runs; inconclusive means weak or mixed curves; inactive means no such curve, though single readings can be large; an effect the other way counts as inactive or inconclusive.
On the % scale 0 is the no-effect control and ±100 the full control effect.

Sequence of Glucocorticoid receptor (Homo sapiens) (P04150 whole entry, looked up): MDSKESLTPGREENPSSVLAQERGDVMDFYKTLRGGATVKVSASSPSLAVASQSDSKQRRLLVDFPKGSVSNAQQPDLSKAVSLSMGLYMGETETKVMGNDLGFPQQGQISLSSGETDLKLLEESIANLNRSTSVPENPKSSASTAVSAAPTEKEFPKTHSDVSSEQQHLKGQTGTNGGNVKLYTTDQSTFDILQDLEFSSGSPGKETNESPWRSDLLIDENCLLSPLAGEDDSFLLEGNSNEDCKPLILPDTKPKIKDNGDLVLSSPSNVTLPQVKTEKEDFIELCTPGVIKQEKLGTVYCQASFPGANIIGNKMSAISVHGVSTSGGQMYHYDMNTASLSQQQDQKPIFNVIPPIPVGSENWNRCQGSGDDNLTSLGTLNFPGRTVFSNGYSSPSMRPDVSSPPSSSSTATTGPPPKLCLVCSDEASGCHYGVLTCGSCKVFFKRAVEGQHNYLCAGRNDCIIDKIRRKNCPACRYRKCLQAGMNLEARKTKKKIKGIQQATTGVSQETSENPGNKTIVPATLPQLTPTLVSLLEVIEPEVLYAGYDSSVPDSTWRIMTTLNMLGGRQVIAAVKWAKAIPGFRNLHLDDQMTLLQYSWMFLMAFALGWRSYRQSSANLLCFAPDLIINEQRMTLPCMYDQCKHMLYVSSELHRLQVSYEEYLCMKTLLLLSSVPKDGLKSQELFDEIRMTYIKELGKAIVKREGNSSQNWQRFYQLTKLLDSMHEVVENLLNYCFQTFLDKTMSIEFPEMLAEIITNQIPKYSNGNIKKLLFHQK

For the compound `C=C(C)[C@H]1CC=C(C)CC1`, the Potency entry in [1], in assay [2], in assay [3], in assay [4], in assay [8] and in assay [11] was “inactive” throughout. In addition, the Potency entry in assay [13] is “inactive”. In addition, the result in assay [5], in [6], in [7], in assay [9], in assay [10] and in assay [12] was inactive.
`CCCOCC(C)OCC(C)O` (configuration not stated): the Potency result in [1], in [3], in [4], in assay [14], in [16] and in [8] was “inactive” each time. The Potency result in assay [11], in assay [13] and in assay [18] was “inactive” each time. The call in assay [15], in [5], in assay [6], in [7], in assay [9] and in [10] was inactive. Moreover, the outcome in assay [17] and in assay [12] was inactive.
Take `OCCCCCCO`: the Potency result in [1], in assay [2], in [3], in assay [4], in [14] and in assay [16] was “inactive” in each case. Moreover, the Potency result in assay [8], in assay [11], in assay [13] and in assay [18] was “inactive” each time. Also, the call in assay [5], in assay [6], in [7], in assay [9], in assay [10] and in assay [12] was inactive.
Consider `CCOC(=O)Nc1ccc2c(c1)N(C(=O)CCN1CCOCC1)c1ccccc1S2`, for which the Potency result in assay [1], in assay [2], in [3], in assay [4], in [14] and in assay [18] was “inactive” in each case. Moreover, the Potency entry in assay [19] was “inactive”. In assay [15], the fluorescence, relative to Rose Bengal is 0.181% [at 18.6 µM]. Further, the fluorescence, % of fluorescein control in assay [5] is 0.0633% [at 18.6 µM]; in [12], -0.013% [at 18.6 µM]. Besides, the fluorescence, % of fluorescent control in assay [6] is 0.108% [at 18.6 µM]; in assay [8], 0.0825% [at 18.6 µM]; in assay [10], -0.268% [at 18.6 µM]; in [11], 0.0956% [at 18.6 µM]; in [13] it was -0.0127% [at 18.6 µM]. In addition, the fluorescence, % of fluorescein in assay [7] is 0.023% [at 18.6 µM]. Further, the fluorescence, % of Rose Bengal in [17] was 0.0254% [at 18.6 µM].
On to `Cc1ccccc1C(=O)O`, for which the Potency result in assay [1], in [3], in assay [4], in [14], in [20] and in assay [16] was “inactive” in each case. Besides, the Potency entry in assay [8], in assay [11] and in assay [13] was “inactive” each time. Further, the call in assay [15], in [5], in [6], in [7], in assay [9] and in [10] was inactive. Besides, the result in [17] and in [12] was inactive.
`C[C@H](O)C(=O)Nc1c(I)c(C(=O)NC(CO)CO)c(I)c(C(=O)NC(CO)CO)c1I`: the Potency entry in assay [1], in assay [2], in assay [3], in assay [4] and in assay [14] was “inactive” each time. The values for the fluorescence, % of fluorescein control in assay [5] and in [12] were 0.0325% [at 18.6 µM] and -0.0219% [at 18.6 µM], respectively. Also, the fluorescence, % of fluorescent control in assay [6] is 0.0561% [at 18.6 µM]; in assay [8], -0.108% [at 18.6 µM]; in [10] it was 0.0628% [at 18.6 µM]; in assay [11], -0.0806% [at 18.6 µM]; in [13], -0.0019% [at 18.6 µM]. Moreover, the fluorescence, % of fluorescein in assay [7] is -0.048% [at 18.6 µM]. For the same compound, the activity change in [9] was 0.0506% [at 18.6 µM]. For the same compound, the fluorescence, % of Rose Bengal in [17] is 0.0851% [at 18.6 µM]. Moreover, the Potency in [18] is 6.44 µM (active).
For the compound `Cc1nc(-c2ccc(OCC(C)C)c(C#N)c2)sc1C(=O)O`, the Potency entry in assay [1], in [3], in assay [4], in [8], in assay [11] and in assay [13] was “inactive” throughout. Besides, the Potency result in assay [18] was “inactive”. Further, the Potency in [2] was 0.15 µM (active). Besides, the outcome in [15], in assay [5], in [6], in assay [7], in assay [9] and in [10] was inactive. Besides, the compound was classed as inactive in assay [17] and in assay [12].
